# In the supplement of paper PMC12067093, “Discovery and optimisation of a covalent ligand for TRIM25 and its application to targeted protein ubiquitination” (Chemical Science, 2025):
# The full data set covers some 21,000 targets. This sample favours those with the largest changes.
# Compound: Cc1cc(ccc1-c1ccccc1)C(=O)N1CCCN(CC1)C(=O)CCl [compound 10]
# Test: probe-labelled cysteine peptide fold change vs DMSO (competition) (log2 fold change); higher = less target engagement (more negative = stronger competition)
# Settings: 50 µM; THP-1; incubation time: 4 h
# 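Further: competitive profiling in live THP-1 cells: cysteine peptides tagged with an iodoacetamide desthiobiotin (IA-DTB) probe, intensity after compound treatment relative to DMSO-treated cells.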
row,Target,probe-labelled cysteine peptide fold change
1,MAPK9_P45984_222_GCVIFQGTDHIDQWNK (UniProt P45984),0.0724
2,MYBL2_P10244_147_SCWTEEEDRIICEAHK (UniProt P10244),-0.335
3,LRRC8A_Q8IWT6_768+776_GNRLECLPVELGECPLLK (UniProt Q8IWT6),-0.0226
4,LYSMD2_Q8IV50_106_LFTNDCIFLK (UniProt Q8IV50),-1.77
5,LRPPRC_P42704_380_EDGPSVFGSFFLQHCVTMNTPVEK (UniProt P42704),0.322
6,MYD88_Q99836_168_FDAFICYCPSDIQFVQEMIR (UniProt Q99836),-1.05
7,MMTAG2_Q9BU76_103_EDFAEVCKR (UniProt Q9BU76),-0.321
8,MICALL1_Q8N3F8_597_GSSGPQPAKPCSGATPTPLLLVGDR (UniProt Q8N3F8),-0.459
9,MPI_P34949_289_GDCVECMACSDNTVR (UniProt P34949),-0.0489
10,MTMR10_Q9NXD2_70_LICSNFK (UniProt Q9NXD2),-0.103
11,LPIN3_Q9BQK8_443_SLRDPNPEHEPEPTLDTVDTIALSLCGGLADSR (UniProt Q9BQK8),0.0613
12,MAK16_Q9BXY0_17_QFCSFK (UniProt Q9BXY0),-0.166
13,LRP1_Q07954_3021_GGDPHSCK (UniProt Q07954),-0.308
14,MPC2_O95563_54_WGLVCAGLADMARPAEK (UniProt O95563),-1.31
15,MFN1_Q8IWA4_513_LCSDFQEDIVFR (UniProt Q8IWA4),0.451
16,MCMBP_Q9BTE3_249_VYEDWDCFK (UniProt Q9BTE3),-0.0294
